# Measurements taken from PubChem BioAssay (NCATS).
# Results filed as inconclusive are left out. The source made the active and inactive calls. Calls come from the whole dose curve; as a rule, active = well fitted inhibition curve with a large enough effect; inconclusive = small, poorly fitted or top-dose-only effect; inactive = flat fitted curve, though single readings scatter.
# Target: Lysine-specific demethylase 5B (Homo sapiens) (UniProt Q9UGL1)
# Experiment: Optimization screen for KDM5B Histone Demethylases FDH coupled qHTS against the LOPAC library (AID 1347166)
# Details: KDM5B demethylation, FDH-coupled NADH fluorescence (FDH is formaldehyde dehydrogenase); series mostly up to 57.5 µM
# In short: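 KDM5BDeltaAP (200nM final) preincubated 10 min with compound, then 12.5uM H3K4Me3, 25uM a-ketoglutarate, ascorbate, Fe(II), NAD+ and FDH added; 50mM HEPES pH 7.5, 0.01% Tween-20. NADH fluorescence (340/450 nm) change over 30 min, room temperature.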
# Chain of Lysine-specific demethylase 5B (Homo sapiens) (Q9UGL1 whole entry, looked up): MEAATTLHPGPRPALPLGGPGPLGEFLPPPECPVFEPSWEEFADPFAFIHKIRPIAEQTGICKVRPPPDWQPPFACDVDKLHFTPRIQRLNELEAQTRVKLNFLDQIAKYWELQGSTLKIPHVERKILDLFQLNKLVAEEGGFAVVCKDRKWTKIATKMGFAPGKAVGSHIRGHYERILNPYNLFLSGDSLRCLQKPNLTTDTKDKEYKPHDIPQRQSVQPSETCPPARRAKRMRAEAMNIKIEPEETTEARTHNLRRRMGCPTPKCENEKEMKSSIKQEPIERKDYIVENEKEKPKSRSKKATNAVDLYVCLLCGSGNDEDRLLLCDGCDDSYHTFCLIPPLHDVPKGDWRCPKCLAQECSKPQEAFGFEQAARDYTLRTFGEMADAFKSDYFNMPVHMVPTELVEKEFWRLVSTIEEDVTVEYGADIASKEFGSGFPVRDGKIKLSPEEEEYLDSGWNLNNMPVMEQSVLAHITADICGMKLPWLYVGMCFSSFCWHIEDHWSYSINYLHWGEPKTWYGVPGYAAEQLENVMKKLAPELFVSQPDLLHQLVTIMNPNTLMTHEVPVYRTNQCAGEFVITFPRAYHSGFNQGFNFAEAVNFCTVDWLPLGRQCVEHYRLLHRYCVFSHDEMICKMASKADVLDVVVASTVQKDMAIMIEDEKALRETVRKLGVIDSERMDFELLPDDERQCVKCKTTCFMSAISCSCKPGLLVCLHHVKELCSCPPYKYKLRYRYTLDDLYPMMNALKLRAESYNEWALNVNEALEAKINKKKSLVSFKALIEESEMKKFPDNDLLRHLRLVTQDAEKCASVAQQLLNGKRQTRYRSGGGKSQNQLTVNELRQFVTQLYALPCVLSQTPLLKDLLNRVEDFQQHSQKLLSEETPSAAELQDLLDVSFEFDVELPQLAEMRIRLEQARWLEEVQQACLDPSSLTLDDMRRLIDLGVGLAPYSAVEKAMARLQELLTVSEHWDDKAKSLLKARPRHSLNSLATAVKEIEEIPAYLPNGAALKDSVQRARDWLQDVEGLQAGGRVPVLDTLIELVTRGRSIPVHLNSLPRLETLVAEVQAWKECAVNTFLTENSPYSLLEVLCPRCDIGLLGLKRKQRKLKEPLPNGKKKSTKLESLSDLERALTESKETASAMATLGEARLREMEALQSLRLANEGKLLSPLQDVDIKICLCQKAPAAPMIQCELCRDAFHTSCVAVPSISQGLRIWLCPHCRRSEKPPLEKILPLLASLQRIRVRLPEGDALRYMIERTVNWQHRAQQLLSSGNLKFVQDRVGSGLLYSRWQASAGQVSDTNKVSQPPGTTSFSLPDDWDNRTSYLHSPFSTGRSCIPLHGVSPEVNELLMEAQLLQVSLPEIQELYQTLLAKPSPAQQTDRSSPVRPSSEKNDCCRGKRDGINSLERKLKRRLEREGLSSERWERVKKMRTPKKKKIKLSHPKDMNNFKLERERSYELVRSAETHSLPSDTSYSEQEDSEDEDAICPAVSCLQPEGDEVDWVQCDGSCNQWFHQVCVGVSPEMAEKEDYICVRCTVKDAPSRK
row,Compound,outcome
1,Cn1cc(C2=C(c3ccc(Cl)cc3Cl)C(=O)NC2=O)c2ccccc21,inactive
2,CCN1/C(=C/C(C)=O)Sc2ccc(OC)cc21,inactive
3,CC1(C)CCC=[N+]1[O-],inactive
4,CCCCCCCCCCCCCCCCCC(=O)OC(CC(=O)O)C[N+](C)(C)C (stereo not given),inactive
5,O=C1/C(=C/c2ccsc2)CC/C1=C\c1cccs1,inactive
6,CO/N=C(\C(=O)N[C@@H]1C(=O)N2C(C(=O)O)=C(COC(C)=O)CS[C@H]12)c1csc(N)n1,inactive
7,CCCCCC(O)c1cccc(OCc2ccc3ccccc3n2)c1 (stereo not given),inactive
8,C[N+](C)(C)CC(=O)[O-],inactive
9,O=c1[nH]c2cc([N+](=O)[O-])c([N+](=O)[O-])cc2[nH]c1=O,inactive
10,CC1OC1P(=O)(O)O (stereo not given),inactive
11,NCCCCCCCCCCN,inactive
12,O=S(=O)(c1cccc2c(I)cccc12)N1CCCNCC1,inactive
13,Nc1ncnc2c1c(I)cn2[C@@H]1C[C@H](N)[C@@H](O)[C@H]1O,inactive
14,CC(C)CC(NP(=O)(O)O[C@@H]1O[C@@H](C)[C@H](O)[C@@H](O)[C@H]1O)C(=O)NC(Cc1c[nH]c2ccccc12)C(=O)O (stereo not given in full),inactive
15,CN1CCc2cc(NC(=O)Nc3cccnc3)ccc21,inactive
16,COc1cc2c(CCNC(C)=O)c[nH]c2cc1Cl,inactive
17,COc1cc(C(O)CO)ccc1OS(=O)(=O)O (stereo not given),inactive
18,NCCCS(=O)(=O)O,inactive

row,Compound,outcome
1,O=C(O)[C@@H]1C[C@H](C(=O)O)N1,inactive
2,O=C(O)c1cc(=O)c2c(Cl)cc(Cl)cc2[nH]1,inactive
3,Fc1cccc(/C=N/N=C/c2cccc(F)c2)c1,inactive
4,C[N+]1(C)CCC(OC(=O)C(c2ccccc2)c2ccccc2)CC1,inactive
5,N=C(N)SCCc1ccc(CCSC(=N)N)cc1,inactive
6,CCOC(=O)N1CCN(/[N+]([O-])=N/Oc2ccc([N+](=O)[O-])cc2[N+](=O)[O-])CC1,inactive
7,COc1cc(SC)ccc1C(=O)N1CCC(Cc2ccccc2)CC1,inactive
8,NS(=O)(=O)C#Cc1ccccc1,inactive
9,Cc1cc(NC2CCCCC2)nc(-n2nc(C)cc2C)n1,inactive
10,COc1ccc(NC(=O)/C=C/c2ccc(Cl)cc2)cc1,inactive
11,O=C(O)/C=C/C(O)c1ccc(Cl)cc1 (stereo not given),inactive
12,O=C(O)CC[C@@H](C(=O)O)N1C(=O)c2ccccc2C1=O,inactive
13,CC(C)NC[C@H](O)COc1cccc2[nH]ccc12,inactive
14,NC(=O)C1=CN(C2OC(COP(=O)(O)OP(=O)(O)OC[C@H]3O[C@@H](n4cnc5c(N)ncnc54)[C@H](OP(=O)(O)O)[C@@H]3O)C(O)C2O)C=CC1 (stereo not given in full),inactive
15,C=CC(N)CCC(=O)O (stereo not given),inactive
16,CN(C)CCC(c1ccc(Cl)cc1)c1ccccn1 (stereo not given),inactive
17,CNC(=O)[C@H]1O[C@@H](n2cnc3c(NCc4cccc(I)c4)ncnc32)[C@H](O)[C@@H]1O,inactive
